In PubChem BioAssay (NCI):
Several values for one entry are separate records, joined by “and”; a condition that tells them apart may be missing. Equal entries are not always repeated. The panel holds about 83,000 compounds, 20% with a hit somewhere; the sample as a whole holds those more often.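 Note: values are percent growth. 100 is the growth of untreated cells, values between 100 and 0 indicate rising inhibition; between -100 and 0 indicates cell death.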 Activity calls are given as the source filed them. How the source made its calls: active means growth percent below 10; inactive means the rest.

Columns and labels:
Assay in all cases: NCI-60 one-dose screen, 48 h (100 = growth as untreated, 0 = no growth, -100 = all killed)
Conditions in all cases: 10 µM unless noted
[1] = test system: DU-145 prostate
[2] = test system: K-562 leukemia
[3] = test system: MALME-3M melanoma
[4] = test system: MDA-MB-231 breast
[5] = test system: RXF 393 renal
[6] = test system: SF-268 CNS
[7] = test system: SF-295 CNS
[8] = test system: SF-539 CNS
[9] = test system: UACC-257 melanoma
[10] = test system: M14 melanoma

Measured: growth

Nc1cccc(-n2c(COc3ccc(I)cc3)nc3ccccc32)c1
inactive: [1] 96.2% and 95.5% | [2] 61.5% and 99.3% | [3] 82.2% and 96.1% | [4] 56% and 102% | [5] 82.3% and 106% | [6] 74.4% and 96.5% | [7] 89.8% and 101% | [8] 79.7% and 97.7% | [9] 99% and 101% | [10] 91.5% and 108%

COc1ccc(N=Nc2c(N)nn3c(N)c(C#N)c(-c4ccc(F)cc4)nc23)cc1
inactive: [1] 58.8% | [2] 68.6% | [3] 48.7% | [5] 35.1% | [6] 61.2% | [7] 63% | [9] 105% | [10] 80.2%
active: [4] -9.82% | [8] -5.21%

NC1(c2ccc(-c3ccc4ncnc(NCc5ccccc5)c4c3)cn2)COC1
inactive: [1] 105% and 97.7% | [2] 114% and 100% | [3] 106% | [4] 105% and 106% | [5] 103% and 101% | [6] 111% and 113% | [7] 102% and 101% | [8] 101% and 104% | [9] 120% and 109% | [10] 134% and 114%

CC(C)(C)C(=O)c1c2c(c3ccc4c5ccccc5ccc4n13)C(=O)c1ccccc1C2=O
active: [3] 9.73%
inactive: [1] 95.6% | [2] 103% | [4] 85.7% | [5] 105% | [6] 101% | [7] 99.6% | [8] 87.2% | [9] 105% | [10] 71.3%

O=C1/C(=C/c2cnc(-c3ccccc3)s2)SC(=S)N1Cc1ccc2c(c1)OCO2
active: [7] 9.27%
inactive: [1] 86% | [2] 42.1% | [3] 70.2% | [4] 76.9% | [5] 10.5% | [6] 44.6% | [8] 23.3% | [9] 108% | [10] 107%

CC[C@]12C=CCN3CC[C@]4(C(=C(C(=O)OC)C1)Nc1cc(OC)c([C@@H]5[C@H]6O[C@H]6[C@@]6(CC)CC(C(=O)OC)=C7Nc8cc(OC)ccc8[C@@]78CCN5[C@@H]68)cc14)[C@@H]32
inactive: [1] 70.2% | [2] 13.7% | [3] 44.4% | [4] 52.6% | [5] 48.1% | [6] 57.3% | [7] 53.8% | [8] 61.4% | [9] 75.2% | [10] 60.2%

COc1sc(/C=N/NC(=O)c2[nH]c3ccc(Br)cc3c2-c2ccccc2)cc1Cl
inactive: [3] 18.1% | [9] 29%
active: [1] -63.2% | [2] 9.98% | [4] -68% | [5] -25.7% | [6] -17.2% | [7] -40.6% | [8] -85.3% | [10] -3.6%

CCCCCCCCCc1ccc(C(=O)Nc2cc(C)ccc2C(=O)OC)cc1
inactive: [1] 119% | [2] 98.8% | [3] 99.8% | [4] 103% | [5] 117% | [6] 116% | [7] 103% | [8] 112% | [9] 106% | [10] 105%

O=C(Cc1c(-c2ccccc2[N+](=O)[O-])n(-c2ncnc3c2c(-c2ccccc2)c(-c2ccccc2)n3Cc2ccccc2)[nH]c1=O)c1ccc(Cl)c(Cl)c1
inactive: [1] 32.2% | [2] 12% | [4] 33.5% | [5] 31.7% | [6] 30.9% | [8] 38.2% | [9] 11.5% | [10] 14.6%
active: [3] -12.6% | [7] 3.25%

COc1c(F)ccc(C(=O)Nc2ccc3nc(NC(=O)C4CCCN(S(=O)(=O)c5ccc(C(C)(C)C)cc5)C4)sc3c2)c1F (stereo not given)
inactive: [1] 79.5% | [2] 26.5% | [3] 77.3% | [4] 47% | [5] 14.9% | [6] 68.5% | [7] 78.3% | [8] 74% | [9] 69.3% | [10] 87.6%

Nc1nn2c(-c3cc4ccccc4oc3=O)ccnc2c1N=Nc1ccccc1
inactive: [1] 90.6% | [2] 67.2% | [3] 81.9% | [6] 61.8% | [7] 72.3% | [9] 109% | [10] 92.1%
active: [4] -34.8% | [5] 2.06% | [8] -62.4%

N#Cc1c(-c2ccc(F)cc2)nc(SCc2ccc(F)cc2)nc1N1CCNCC1
inactive: [6] 41.5%
active: [1] -3.44% | [2] 0.722% | [3] -97.8% | [4] -93.6% | [5] -64.7% | [7] -79.9% | [8] -98.9% | [9] -90.7% | [10] -88.4%

CN1CCN(CCS(=O)(=O)Nc2cc(-c3ccc4ncnc(Nc5ccc(F)c(Cl)c5)c4c3)cnc2Cl)CC1
active: [3] -90.5% | [4] -41.3% | [5] -1.07% | [7] 7.8% | [8] -8.6%
inactive: [1] 14.8% | [2] 20.2% | [6] 40.8% | [9] 18.2% | [10] 20.9%

COc1ccc2[nH]cc(-c3cc4nc(-c5cn(C)c6ncc(Br)cc56)cc(N)n4n3)c2c1
active: [1] -70.7% | [2] -27.4% | [3] -87% | [4] -83.8% | [5] -77.2% | [6] -44% | [7] -77.4% | [8] -95.4% | [9] -82.3% | [10] -85.2%

CS(=O)(=O)Nc1cccc(-n2cnc3cc(-c4ccc(O)cc4)ccc32)c1
inactive: [1] 29.2% | [2] 18% | [3] 27.3% | [4] 49.3% | [6] 50.3% | [7] 32% | [9] 70.5% | [10] 26.2%
active: [5] -14.2% | [8] 0.311%

COc1ccc(/C=C/C(=O)c2ccc(OC)c(S(N)(=O)=O)c2)c(C(F)(F)F)c1
active: [2] 7% | [4] 5.46% | [8] -84.9% | [10] -48.5%
inactive: [1] 16.4% | [3] 17.8% | [5] 16.4% | [6] 15.5% | [7] 37.5% | [9] 62.3%

COc1cc(CNC(=O)[C@]23CCC(C)(C)CC2C2=CCC4[C@@]5(C)CCC(OC(C)=O)C(C)(C)C5CC[C@@]4(C)[C@]2(C)CC3)ccc1OCc1cn(-c2ccc(Cl)cc2Cl)nn1 (stereo not given in full)
inactive: [1] 116% | [2] 85.5% | [3] 99% | [4] 88.8% | [5] 116% | [6] 110% | [7] 100% | [8] 101% | [9] 88.6% | [10] 98.2%

O=C(CSc1nc2ccccc2c(=O)[nH]1)NNC(=O)c1ccccc1Cl
inactive: [1] 110% | [2] 103% | [3] 105% | [4] 99.8% | [5] 117% | [6] 106% | [7] 112% | [8] 96.5% | [9] 95% | [10] 110%

O=C(c1ccc(Cl)cc1)C1[C@H](c2ccccc2Cl)[C@@H](c2ccccc2)NC12C(=O)Nc1ccc(Br)cc12 (stereo not given in full)
active: [1] -34.7% | [2] -43.2% | [3] -64.2% | [4] -95.4% | [5] -93.5% | [6] -45.1% | [7] -88.1% | [8] -85.2% | [9] -30.7% | [10] -88.5%

O=C1CC(c2ccc(I)cc2)OC2C=Cc3ccccc3C12 (stereo not given)
inactive: [1] 106% | [2] 102% | [3] 94.3% | [4] 97.6% | [5] 107% | [6] 114% | [7] 99.9% | [8] 106% | [9] 113% | [10] 108%

CC(Nc1ncnc2ccc(-c3ccc4oc(N)nc4c3)cc12)c1ccccc1 (stereo not given)
inactive: [1] 14% | [6] 35.6% | [9] 73.4% | [10] 23.7%
active: [2] 7.11% | [3] -26.5% | [4] -38% | [5] -77.9% | [7] -17.4% | [8] -89.4%

CC(=O)c1ccc2c(N)c(C(=O)Nc3ccc(C(F)(F)F)cc3)sc2n1
inactive: [1] 82.2% | [2] 20% | [3] 26.4% | [4] 68.3% | [5] 85.8% | [6] 85.2% | [7] 38.1% | [8] 71.1% | [9] 59.5% | [10] 58.3%

C[C@H](NC(=O)c1ccc2c(-c3ccc(C(F)(F)F)cc3)cccc2c1)c1ccccn1
inactive: [1] 56.4% | [2] 20.6% | [3] 67% | [4] 59.9% | [5] 13% | [6] 58.9% | [7] 32.5% | [8] 62.3% | [9] 64.3% | [10] 40.7%

CC1=C(C)C(=O)C(NCCN2CCOCC2)=C(Br)C1=O
inactive: [5] 122% | [6] 63.7% | [7] 103% | [8] 32.1% | [10] 37.3%
active: [1] -76.9% | [2] 0.994% | [3] -69% | [4] -6.27% | [9] -13.3%

S=C(Nc1ccccc1)Nc1ccc(OCc2nc3ccc(Cl)cc3[nH]2)cc1
inactive: [1] 96.4% | [2] 30.9% | [3] 92.4% | [4] 80% | [5] 85.1% | [6] 92.1% | [7] 93.7% | [8] 88.8% | [9] 105% | [10] 85%
